Experimental data as given in ChEMBL document CHEMBL1156829.
Whole data set: some 5,400 compounds, median “IFI” near 2, cut for the highest 2% near 22. Only a selection was taken, and the highest values are over-represented in it overall.

Assay: NOVARTIS: Inhibition Frequency Index (IFI) - the number of HTS assays where a compound showed > 50% inhibition/induction, expressed as a percentage of the number of assays in which the compound was tested.
Assay type: functional

Point of comparison: `CCN1/C(=C/C=C/c2sc3ccccc3[n+]2CC)Sc2ccccc21`, IFI 21.7%. Against it:
- CCCC(=O)N1CCN(c2nc(Cc3ccccc3)c3c(c2C#N)CC(C)(C)OC3)CC1 — lower, 4.54%
- COc1ccc(-c2nc(CN3CCCCC3)ccc2O)cc1 — lower, 0%
- CCOC(=O)C1=C(C)NC2=C(C(=O)C(C(=O)OCC)C(c3ccccc3OC)C2)C1c1sccc1C (stereo not given) — lower, 3.49%
- COc1ccc(C2(CNCC(O)c3cccc([N+](=O)[O-])c3)CCCC2)cc1OC (stereo not given) — lower, 0%
- CC(=O)Nc1cc(C(=O)Nc2ccc(C3=NCCN3)cc2)ccc1C(=O)Nc1ccc(C2=NCCN2)cc1 — lower, 0%
- Cc1ccn(CC(=O)N2CCOc3c(cc(-c4csc5ccccc45)cc3OCCc3ccccn3)C2)n1 — lower, 4%
- CC[n+]1c(/C=C/c2ccc(Cl)cc2)ccc2ccccc21 — lower, 4.84%
- CC[n+]1c(C=C2C=CN(c3ccc(Cl)cc3)C=C2)ccc2ccccc21 — lower, 15.4%
- CCN1C=Cc2ccccc2/C1=C\c1ccc2ccccc2[n+]1CC — higher, 23.6%
- O=C(CCl)Nc1ccc(OC(F)F)cc1 — lower, 0%
- COc1ccc2nc(-c3ccccc3)cc(NCCN(C)C)c2c1 — lower, 3.51%
- O=c1cc(NC2CCN(CCCc3ccccc3)CC2)c2cc(Cl)ccc2o1 — lower, 0%
- CCOC(=O)c1cnc2cc(OCC(C)C)c(OCC(C)C)cc2c1O — lower, 0.649%
- CN1c2ccccc2N(C)C1c1ccc2c(c1)OCO2 — lower, 0.621%
- c1cn2c(-c3ccc(N4CCOCC4)cc3)cnc2c(NCc2ccc3c(c2)OCO3)n1 — lower, 0%
- c1ccc(C2=NN(c3ccccc3)C(c3ccc4c(c3)OCO4)N2c2ccc(N3CCOCC3)cc2)cc1 (stereo not given) — higher, 23.1%
- CCN1CCN(c2cc(C)c3cc(NC(=O)c4ccc(F)c([N+](=O)[O-])c4)ccc3n2)CC1 — lower, 6.67%
- Cc1cc(Nc2cccc3ccccc23)nc(Nc2cccc3ccccc23)n1 — lower, 0%
- O=S(=O)(c1ccccc1)N1CCN(CC2CNCCO2)CC1 (stereo not given) — lower, 1.41%
- Cc1oc2c(c1C(=O)NCC1CCCO1)C(=O)c1ccccc1C2=O (stereo not given) — lower, 17%
- Cc1oc2c(c1C(=O)NC1CCS(=O)(=O)C1)C(=O)c1ccccc1C2=O (stereo not given) — higher, 29.7%
- Cc1oc2c(c1C(=O)N1CCC(C)CC1)C(=O)c1ccccc1C2=O — lower, 15.4%
- CCOC(=O)c1c(C)oc2c1C(=O)c1ccccc1C2=O — lower, 3.17%
- Cc1oc2c(c1C(=O)NCCCn1ccnc1)C(=O)c1ccccc1C2=O — higher, 24.3%
- Cc1oc2c(c1C(=O)NCc1cccnc1)C(=O)c1ccccc1C2=O — lower, 17.5%
- COc1cc(NC(C)CCCN(Cc2ccc(F)cc2)C(=O)CCc2ccccc2)c2ncccc2c1 (stereo not given) — lower, 1.71%
- COc1cc(NC(C)CCCN(Cc2ccc(OC)c(OC)c2)C(=O)CC(C)CC(C)(C)C)c2ncccc2c1 (stereo not given) — lower, 3.64%
- O=C(Cc1cccs1)N1CCN(c2ccccn2)CC1 — lower, 2.35%
- COc1ccc(C[C@H](N)C(=O)N[C@H]2[C@@H](O)[C@H](n3cnc4c(N(C)C)ncnc43)O[C@@H]2CO)cc1 — higher, 30.8%
- COCCN1C(=O)c2[nH]nc(-c3ccccc3O)c2C1c1ccc(SC)cc1 (stereo not given) — lower, 0%
- C[n+]1c2ccccc2nc2ccc(NC3CCCCC3N)cc21 (stereo not given) — higher, 23.1%
- C[n+]1c2ccccc2nc2ccc(NCCc3cnc[nH]3)cc21 — lower, 15.4%
- COc1ccc2c(c1)[nH]c1c(N3CCN(C(c4ccccc4)c4ccccc4)CC3)ncnc12 — lower, 8.77%
- Cc1ccc(S(=O)(=O)c2c(COC(=O)c3cccc(C)c3)c(-c3ccccc3)nn2C)cc1 — lower, 3.9%
- CN[C@H]1C[C@@H]2O[C@](C)([C@H]1O)n1c3ccccc3c3c4c(c5c6ccccc6n2c5c31)C(=O)NC4 — higher, 46.2%
- COc1cc2c(-c3cc(Br)ccc3O)nc3c(c(-c4ccccc4)nn3-c3ccccc3)c2cc1OC — lower, 3.03%
- CC[n+]1c(/C=C/N(C)c2ccccc2)sc(-c2ccccc2)c1-c1ccccc1 — lower, 14.3%
- CC[n+]1c(C=CN(C)c2ccccc2)oc(-c2ccccc2)c1-c1ccccc1 — higher, 22.7%
- CC[n+]1c(C=CN(C)c2ccccc2)sc2ccc(Cl)cc21 — lower, 9.09%
- CC(NCc1ccccc1)c1cc(Cl)ccc1O (stereo not given) — lower, 0%
- Oc1c(C(Nc2ccccn2)c2cccc(Cl)c2Cl)ccc2cccnc12 (stereo not given) — lower, 15.4%
- Cc1ccc(-c2c[n+](-c3ccccc3)c3n2CCCS3)cc1 — lower, 7.69%
- CC(C)(C)c1ccc(-c2c[n+](-c3ccccc3)c3n2CCCS3)cc1 — higher, 23.1%
- Clc1ccc(-c2c[n+](-c3ccccc3)c3n2CCS3)cc1 — lower, 0.725%
- CC1CNC2C(C)C3C(CC4C5CCC6CC(N)CCC6(C)C5CCC43C)OC2(O)C1 (stereo not given) — lower, 5.26%
- Oc1ccccc1-c1nc2sc(-c3ccccc3O)nc2s1 — lower, 11%
- N#C/C(=C\C=C\c1ccc([N+](=O)[O-])o1)c1nc2ccccc2[nH]1 — higher, 28.6%
- N#C/C(=C\c1ccc(Sc2ccccc2)o1)c1nc2ccccc2[nH]1 — lower, 6.74%
- CCN(CC)c1ccc(/C=C(/C#N)c2nc3ccccc3[nH]2)o1 — lower, 7.69%
- COc1cc(C(=O)NC2CC3CCC(C2)N3C2CC2)cc(OC)c1OC (stereo not given) — lower, 0%
- COc1ccc(-c2c[n+](CC(=O)c3ccc(Cl)cc3)c3n2CCC3)cc1 — lower, 5%
- O=C(C[n+]1cc(-c2ccc(Cl)cc2)n2c1CCC2)c1ccc(C2CCCCC2)cc1 — higher, 27.5%
- O=C(C[n+]1cc(-c2ccccc2)n2c1CCC2)c1ccc(C2CCCCC2)cc1 — lower, 12.5%
- c1cc2cc(CN3CCc4nc(N5CCCCC5)sc4C3)ccc2[nH]1 — lower, 4.17%
- CN1CCc2c(sc3nc(SCc4ccc(F)cc4)n(-c4ccccc4)c(=O)c23)C1 — lower, 2.5%
- COc1cc(/C=C2\CC/C(=C\c3cc(OC)c(OC)c(OC)c3)C2=O)cc(OC)c1OC — lower, 2.7%
- CC1C/C(=C/c2ccncc2)C(=O)/C(=C/c2ccncc2)C1 (stereo not given) — higher, 33.3%
- COc1ccc2c(c1)c(C)cc[n+]2Cc1ccccc1 — lower, 6.3%
- CC(C)(C)CC(=O)NCc1ccc(OC2CCN(CC(c3ccccc3)c3ccccc3)CC2)cc1 — lower, 7.04%
- O=C1CCC(c2ccc(Cl)c(Cl)c2)c2ccc(O)cc21 (stereo not given) — lower, 0%
- COc1cc2nc(Nc3ccc(F)cc3)nc(N)c2cc1OC — lower, 0%
- COc1ccc(-c2cc(C3CCN(c4nc(N)c5cc(OC)c(OC)cc5n4)CC3)n[nH]2)cc1OC — lower, 7.41%
- COc1cc2nc(N3CCN(c4nc(N)c5cc(OC)c(OC)cc5n4)CC3)nc(N)c2cc1OC — higher, 23.1%
- CCc1c2ccc(C)n2cc[n+]1CC — lower, 6.02%
- Cc1ccc(CSCc2ccc(C(=O)NC3CC3)o2)cc1 — lower, 0%
- CC(=O)Nc1ccc(-c2nc(-c3ccc(Oc4ccc(-c5[nH]c(-c6ccc(NC(C)=O)cc6)nc5-c5ccccc5)cc4)cc3)c(-c3ccccc3)[nH]2)cc1 — lower, 1.54%
- COc1ccc2c(c1)C(C)=CC(C)(C)N2C(=O)CSc1nnc(-c2ccc(C)cc2)o1 — lower, 0%
- O=C(N/C(=C/C=C/c1ccccc1)C(=O)N1CCCCC1)c1ccc([N+](=O)[O-])cc1 — lower, 0.685%
- CC(C)C[C@@H](NC(=O)[C@H](C)NC(=O)CNC(=O)[C@@H](NC=O)C(C)C)C(=O)N[C@@H](C)C(=O)N[C@@H](C(=O)N[C@H](C(=O)N[C@@H](C(=O)N[C@@H](Cc1c[nH]c2ccccc12)C(=O)N[C@H](CC(C)C)C(=O)N[C@@H](Cc1c[nH]c2ccccc12)C(=O)N[C@H](CC(C)C)C(=O)N[C@@H](Cc1c[nH]c2ccccc12)C(=O)N[C@H](CC(C)C)C(=O)N[C@@H](Cc1c[nH]c2ccccc12)C(=O)NCCO)C(C)C)C(C)C)C(C)C — higher, 27.6%
- CCCCNC(=O)NC(Cc1c[nH]c2ccccc12)C(=O)NC1CCCCC1 (stereo not given) — lower, 4.21%
- CC1CN(C(=O)C(Cc2c[nH]c3ccccc23)NC(=O)C(c2ccccc2)c2ccccc2)CCN1C(=O)NCc1ccccc1 (stereo not given) — lower, 0%
- Cc1ccc(Nc2nc(NCc3ccccc3)c3ccccc3n2)cc1 — lower, 0%
- C=CCSc1nc(N)c2c3c(sc2n1)CN(CCC)CC3 — lower, 14%
- CC[n+]1c(C=CN(C)C)sc2ccccc21 — lower, 4.62%
- CC[n+]1c(/C=C/C=C2\N(C)c3ccccc3C2(C)C)n(-c2ccccc2)c2cc(Cl)ccc21 — higher, 33.3%
- CC[n+]1c(/C=C/C=C2\N(C)c3ccccc3C2(C)C)n(-c2ccccc2)c2ccc(C)cc21 — lower, 21.4%
- CC[n+]1c(/C=C/C=C2\N(C)c3ccccc3C2(C)C)n(-c2ccccc2)c2ccc(Cl)cc21 — lower, 21.4%
- CC[n+]1c(/C=C/C=C2\N(C)c3ccccc3C2(C)C)n(CCCOC(C)=O)c2ccccc21 — lower, 14.3%
- CCC1=[N+](C)c2cccc3cccc(c23)N1C — lower, 3.12%
- CC[n+]1c(/C=C/C=C2\N(C)c3ccccc3C2(C)C)n(Cc2ccccc2)c2ccccc21 — higher, 32.6%
- C[n+]1c(C=CNc2ccccc2)n(-c2ccccc2)c2ccc(Cl)cc21 — lower, 12.5%
- CN1/C(=C\C=C\C2=[N+](C)c3ccc4ccccc4c3C2(C)C)C(C)(C)c2ccccc21 — higher, 23.1%
- CC[n+]1c(C=CC=C2N(C)c3ccccc3C2(C)C)sc2ccccc21 — higher, 28.6%
- Brc1ccc(-c2n(Cc3ccccc3)c3ccccc3[n+]2Cc2ccccc2)o1 — lower, 15.4%
- COc1ccc(NC(=O)C2c3ccccc3C(=O)N(C3CCCC3)C2c2cccs2)cc1Cl (stereo not given) — lower, 6.25%
- CC1=C(C=CC(C)C=NNC(=O)c2ccncc2)C(C)(C)CCC1 (stereo not given) — lower, 0%
- COc1ccc(-c2ccc(C=NNC(=O)CNC(=O)c3ccc4c(c3)OCO4)o2)cc1Cl — lower, 0%
- CCC(=O)CC(O)C[C@@H](C)C[C@H](NC(=O)[C@@H]1C[C@H](C)CN1C(=O)/C=C/[C@@H](C)CC)C(=O)N[C@H](C(=O)NC(C)(C)C(=O)N[C@@H](CC(C)C)C(=O)N[C@@H](CC(C)C)C(=O)NC(C)(C)C(=O)NC(C)(C)C(=O)NCCC(=O)N[C@@H](C)CN(C)C)[C@H](O)C(C)C (stereo not given in full) — lower, 12.1%
- COc1cccc(C(=O)Oc2ccccc2-c2nc3cc(C)ccn3c2NC(C)(C)CC(C)(C)C)c1 — lower, 3.74%
